Experimental data: the supplement of paper PMC10849652
Targets with a hit are over-represented here; the source holds about 7,900 in all. About 0.6% of all pairs of compound and target were hits. Values without a mark were called inactive.

What was measured:
Assay in all cases: log2 fold change, soluble protein after heating vs DMSO (PISA); higher = thermal stabilisation; K562 cells, 10 uM, 30 min; active = over 0.2 and 3.5 SD of the protein, either way, in both replicates (recomputed)
[1] = compound: CC[C@@H]1C(=O)N(C)c2cnc(Nc3ccc(C(=O)NC4CCN(C)CC4)cc3OC)nc2N1C1CCCC1
Outline: (§1)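 Thermal stability values are relative to control samples and come from duplicates. They are expressed as log2 fold changes. For measurement, K562 cells (2×10^6 cells/mL) received 10 μM compound for 30 min, and aliquots were heated for 3 min over 48°C-58°C, pooled, and extracted at 4°C in PBS with 0.5% NP-40. Soluble protein, the supernatant after 21,000xg for 90 min, was quantified by TMTpro 16plex LC-MS/MS with equalised channel sums.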

volasertib = compound: CC[C@@H]1C(=O)N(C)c2cnc(Nc3ccc(C(=O)N[C@H]4CC[C@H](N5CCN(CC6CC6)CC5)CC4)cc3OC)nc2N1C(C)C [volasertib]
Outline: as §1

[2] = compound: CC[C@H](C)N1C=C(C2=C(C=C(C=C21)C3=CN=C(C=C3)N4CCNCC4)C(=O)NCC5=C(C=C(NC5=O)C)C)C
Outline: as §1

epoxomicin = compound: CC[C@H](C)[C@@H](C(=O)N[C@@H]([C@@H](C)O)C(=O)N[C@@H](CC(C)C)C(=O)[C@]1(CO1)C)NC(=O)[C@H]([C@@H](C)CC)N(C)C(=O)C [epoxomicin]
Outline: as §1

[3] = compound: CCn1c(C(=O)N(C2CC2)C2CC2)cc2c3c(ncn3C)c(Nc3cc(C)n(C)n3)nc21
Outline: as §1

[4] = compound: CCn1cc(-c2ccnc3[nH]c(-c4cccc(CN(C)C)c4)cc23)c(-c2ccc(NC(=O)N(C)C)cc2)n1
Outline: as §1

[5] = compound: CN(C)CC(=O)Nc1ccc2[nH]c(=O)c3ccccc3c2c1
Outline: as §1

rosiglitazone = compound: CN(CCOC1=CC=C(C=C1)C[C@H]2C(=O)NC(=O)S2)C3=CC=CC=N3 (racemic) [rosiglitazone]
Outline: as §1

[6] = compound: CN1C2=C(C3=C1C(=O)N(N=C3)CC4=CC(=CC=C4)N)SC(=C2)S(=O)C
Outline: as §1

[7] = compound: CN1CCC(CNc2ccc3ncc(-c4cccc(OC(F)(F)F)c4)n3n2)CC1
Outline: as §1

saracatinib = compound: CN1CCN(CCOc2cc(OC3CCOCC3)c3c(Nc4c(Cl)ccc5c4OCO5)ncnc3c2)CC1 [saracatinib]
Outline: as §1

sotrastaurin = compound: CN1CCN(c2nc(C3=C(c4c[nH]c5ccccc45)C(=O)NC3=O)c3ccccc3n2)CC1 [sotrastaurin]
Outline: as §1

alvocidib = compound: CN1CC[C@H](c2c(O)cc(O)c3c(=O)cc(-c4ccccc4Cl)oc23)[C@H](O)C1 [alvocidib]
Outline: as §1

Tubastatin A = compound: CN1CCc2c(c3ccccc3n2Cc2ccc(C(=O)NO)cc2)C1 [Tubastatin A]
Outline: as §1

[8] = compound: CNC(=O)C1=CC=CC=C1NC2=NC(=NC=C2Cl)NC3=C(C=C(C=C3)N4CCOCC4)OC
Outline: as §1

defactinib = compound: CNC(=O)c1ccc(Nc2ncc(C(F)(F)F)c(NCc3nccnc3N(C)S(C)(=O)=O)n2)cc1 [defactinib]
Outline: as §1

rucaparib = compound: CNCc1ccc(-c2[nH]c3cc(F)cc4c3c2CCNC4=O)cc1 [rucaparib]
Outline: as §1

[9] = compound: CNc1nc(-c2ccc3c(N)n[nH]c3c2)cc(N2C[C@@H](C(=O)NC3CCCCC3)CC[C@H]2C)n1
Outline: as §1

encorafenib = compound: COC(=O)N[C@@H](C)CNc1nccc(-c2cn(C(C)C)nc2-c2cc(Cl)cc(NS(C)(=O)=O)c2F)n1 [encorafenib]
Outline: as §1

[10] = compound: COC(=O)[C@H](CCSC)NC(=O)C1=C(C=C(C=C1)NC[C@H](CS)N)C2=CC=CC=C2
Outline: as §1

UniProt P12259, sequence (P12259 whole entry, looked up): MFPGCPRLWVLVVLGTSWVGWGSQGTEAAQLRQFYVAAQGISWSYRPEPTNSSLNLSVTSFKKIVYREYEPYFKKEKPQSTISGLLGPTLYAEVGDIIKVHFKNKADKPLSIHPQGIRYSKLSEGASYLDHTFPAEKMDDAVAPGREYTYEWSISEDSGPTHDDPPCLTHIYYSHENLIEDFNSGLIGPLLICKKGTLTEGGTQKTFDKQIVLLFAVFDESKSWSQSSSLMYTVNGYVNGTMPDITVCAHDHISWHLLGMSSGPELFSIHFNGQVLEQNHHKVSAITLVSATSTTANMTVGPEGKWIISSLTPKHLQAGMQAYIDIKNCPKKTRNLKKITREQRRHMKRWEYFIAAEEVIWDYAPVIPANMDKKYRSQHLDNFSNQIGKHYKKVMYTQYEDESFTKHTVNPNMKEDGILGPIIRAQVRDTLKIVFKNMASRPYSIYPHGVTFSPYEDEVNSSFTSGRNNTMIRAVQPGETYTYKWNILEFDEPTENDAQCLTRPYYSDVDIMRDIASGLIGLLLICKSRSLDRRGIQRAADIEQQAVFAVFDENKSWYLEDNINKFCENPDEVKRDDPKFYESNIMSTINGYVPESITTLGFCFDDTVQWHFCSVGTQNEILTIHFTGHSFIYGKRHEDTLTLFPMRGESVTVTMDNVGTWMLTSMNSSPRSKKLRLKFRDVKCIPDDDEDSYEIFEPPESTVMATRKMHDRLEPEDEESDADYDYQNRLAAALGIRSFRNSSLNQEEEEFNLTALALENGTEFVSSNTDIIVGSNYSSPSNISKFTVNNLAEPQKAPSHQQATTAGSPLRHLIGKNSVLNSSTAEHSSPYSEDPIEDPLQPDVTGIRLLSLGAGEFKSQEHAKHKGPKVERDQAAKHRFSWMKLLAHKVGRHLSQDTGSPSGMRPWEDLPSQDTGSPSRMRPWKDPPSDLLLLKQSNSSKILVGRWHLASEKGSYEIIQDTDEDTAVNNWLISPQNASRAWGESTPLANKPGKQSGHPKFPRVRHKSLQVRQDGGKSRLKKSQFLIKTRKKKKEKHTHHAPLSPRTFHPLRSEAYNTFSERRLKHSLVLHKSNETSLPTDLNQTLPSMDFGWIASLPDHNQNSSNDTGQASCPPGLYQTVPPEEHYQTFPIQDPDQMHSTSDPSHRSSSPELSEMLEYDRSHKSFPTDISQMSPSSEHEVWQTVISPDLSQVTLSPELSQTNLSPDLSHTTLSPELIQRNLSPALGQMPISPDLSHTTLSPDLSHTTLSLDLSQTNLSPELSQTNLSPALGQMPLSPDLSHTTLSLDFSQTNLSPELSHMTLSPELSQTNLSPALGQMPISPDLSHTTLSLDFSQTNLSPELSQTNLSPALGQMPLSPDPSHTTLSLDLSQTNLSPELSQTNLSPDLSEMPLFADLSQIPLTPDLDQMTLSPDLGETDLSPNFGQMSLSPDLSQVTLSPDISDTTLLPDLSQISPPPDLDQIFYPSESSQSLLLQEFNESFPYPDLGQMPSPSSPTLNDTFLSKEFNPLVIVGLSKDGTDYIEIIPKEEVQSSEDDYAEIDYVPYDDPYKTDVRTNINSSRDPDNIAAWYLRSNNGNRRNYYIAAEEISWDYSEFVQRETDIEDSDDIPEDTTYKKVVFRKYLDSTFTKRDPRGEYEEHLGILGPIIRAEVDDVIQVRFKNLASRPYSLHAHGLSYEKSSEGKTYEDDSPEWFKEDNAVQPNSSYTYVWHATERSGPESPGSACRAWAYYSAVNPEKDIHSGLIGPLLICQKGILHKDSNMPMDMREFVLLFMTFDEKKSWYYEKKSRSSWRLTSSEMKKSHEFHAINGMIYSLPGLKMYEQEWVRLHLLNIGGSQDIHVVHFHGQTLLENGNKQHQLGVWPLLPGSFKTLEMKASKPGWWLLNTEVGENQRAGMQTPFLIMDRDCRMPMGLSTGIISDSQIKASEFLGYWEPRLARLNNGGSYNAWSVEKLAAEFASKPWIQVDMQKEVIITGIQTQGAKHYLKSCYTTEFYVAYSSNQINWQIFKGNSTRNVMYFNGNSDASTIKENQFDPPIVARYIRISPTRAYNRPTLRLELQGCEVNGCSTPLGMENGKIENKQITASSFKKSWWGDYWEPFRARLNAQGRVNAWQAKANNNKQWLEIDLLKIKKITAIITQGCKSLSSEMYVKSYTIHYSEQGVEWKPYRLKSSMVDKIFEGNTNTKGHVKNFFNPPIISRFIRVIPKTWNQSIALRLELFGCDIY
UniProt Q5VYK3, sequence (Q5VYK3 whole entry, looked up): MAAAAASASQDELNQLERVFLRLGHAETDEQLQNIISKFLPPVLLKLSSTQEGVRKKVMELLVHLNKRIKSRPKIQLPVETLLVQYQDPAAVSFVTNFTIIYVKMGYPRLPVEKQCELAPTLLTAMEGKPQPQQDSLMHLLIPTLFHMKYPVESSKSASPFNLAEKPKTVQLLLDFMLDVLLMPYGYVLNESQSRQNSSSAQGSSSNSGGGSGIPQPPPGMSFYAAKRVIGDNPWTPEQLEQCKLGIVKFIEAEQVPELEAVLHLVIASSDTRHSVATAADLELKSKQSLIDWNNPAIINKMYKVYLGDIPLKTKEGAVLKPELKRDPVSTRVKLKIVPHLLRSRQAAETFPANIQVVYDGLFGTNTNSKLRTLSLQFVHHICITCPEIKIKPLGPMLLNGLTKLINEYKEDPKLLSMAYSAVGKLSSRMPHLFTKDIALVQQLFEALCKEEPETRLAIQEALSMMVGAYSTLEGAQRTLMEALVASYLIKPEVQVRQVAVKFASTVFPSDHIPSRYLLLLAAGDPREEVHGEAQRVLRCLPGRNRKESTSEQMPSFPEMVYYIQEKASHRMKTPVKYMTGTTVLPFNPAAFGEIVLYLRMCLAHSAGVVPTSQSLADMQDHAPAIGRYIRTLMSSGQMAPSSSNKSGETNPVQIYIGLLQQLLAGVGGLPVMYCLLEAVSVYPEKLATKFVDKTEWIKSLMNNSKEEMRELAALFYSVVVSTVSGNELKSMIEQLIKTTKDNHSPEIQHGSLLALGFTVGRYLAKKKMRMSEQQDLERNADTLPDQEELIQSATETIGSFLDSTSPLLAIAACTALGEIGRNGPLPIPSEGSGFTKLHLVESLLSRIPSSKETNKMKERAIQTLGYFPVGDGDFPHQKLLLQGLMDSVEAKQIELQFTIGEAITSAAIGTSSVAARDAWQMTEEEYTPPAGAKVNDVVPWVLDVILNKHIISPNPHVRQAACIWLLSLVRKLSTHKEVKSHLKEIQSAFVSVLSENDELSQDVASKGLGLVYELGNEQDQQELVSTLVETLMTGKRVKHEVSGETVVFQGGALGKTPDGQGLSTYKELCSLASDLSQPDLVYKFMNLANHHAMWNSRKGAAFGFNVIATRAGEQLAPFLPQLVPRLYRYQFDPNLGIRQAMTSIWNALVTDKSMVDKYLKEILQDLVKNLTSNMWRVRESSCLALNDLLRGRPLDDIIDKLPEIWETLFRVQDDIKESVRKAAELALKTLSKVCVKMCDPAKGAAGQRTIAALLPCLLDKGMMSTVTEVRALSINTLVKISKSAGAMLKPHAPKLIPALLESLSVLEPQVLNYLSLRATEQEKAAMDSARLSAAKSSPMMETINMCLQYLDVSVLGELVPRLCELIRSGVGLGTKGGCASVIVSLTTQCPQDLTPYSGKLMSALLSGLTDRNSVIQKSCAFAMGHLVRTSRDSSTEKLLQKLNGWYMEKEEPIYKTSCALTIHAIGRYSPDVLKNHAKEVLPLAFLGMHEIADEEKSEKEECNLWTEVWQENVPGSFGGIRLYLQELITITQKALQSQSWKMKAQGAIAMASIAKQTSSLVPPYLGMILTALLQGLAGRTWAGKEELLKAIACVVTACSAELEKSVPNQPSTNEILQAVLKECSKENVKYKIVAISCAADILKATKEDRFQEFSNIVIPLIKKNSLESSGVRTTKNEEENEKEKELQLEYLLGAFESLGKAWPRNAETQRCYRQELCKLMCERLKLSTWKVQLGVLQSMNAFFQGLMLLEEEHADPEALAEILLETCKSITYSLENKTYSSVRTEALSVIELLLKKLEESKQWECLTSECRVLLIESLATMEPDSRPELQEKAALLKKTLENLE
UniProt P32519, sequence (P32519 whole entry, looked up): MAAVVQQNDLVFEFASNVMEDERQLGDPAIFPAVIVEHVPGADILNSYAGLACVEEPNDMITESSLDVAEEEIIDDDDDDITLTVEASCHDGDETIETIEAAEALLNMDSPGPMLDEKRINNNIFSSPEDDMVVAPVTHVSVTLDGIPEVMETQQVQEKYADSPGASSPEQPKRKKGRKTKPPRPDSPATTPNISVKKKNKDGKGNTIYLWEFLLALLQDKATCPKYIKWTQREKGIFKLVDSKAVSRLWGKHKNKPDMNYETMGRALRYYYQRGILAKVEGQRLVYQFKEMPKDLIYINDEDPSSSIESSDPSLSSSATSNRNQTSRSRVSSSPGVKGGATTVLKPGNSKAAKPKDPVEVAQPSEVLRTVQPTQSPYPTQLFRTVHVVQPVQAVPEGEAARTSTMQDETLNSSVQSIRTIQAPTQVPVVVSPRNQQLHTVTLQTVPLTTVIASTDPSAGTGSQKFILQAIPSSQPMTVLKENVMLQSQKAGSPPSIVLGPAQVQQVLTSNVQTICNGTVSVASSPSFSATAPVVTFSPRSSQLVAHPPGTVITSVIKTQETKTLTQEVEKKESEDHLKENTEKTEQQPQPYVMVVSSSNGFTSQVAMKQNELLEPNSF
UniProt P53634, sequence (P53634 whole entry, looked up): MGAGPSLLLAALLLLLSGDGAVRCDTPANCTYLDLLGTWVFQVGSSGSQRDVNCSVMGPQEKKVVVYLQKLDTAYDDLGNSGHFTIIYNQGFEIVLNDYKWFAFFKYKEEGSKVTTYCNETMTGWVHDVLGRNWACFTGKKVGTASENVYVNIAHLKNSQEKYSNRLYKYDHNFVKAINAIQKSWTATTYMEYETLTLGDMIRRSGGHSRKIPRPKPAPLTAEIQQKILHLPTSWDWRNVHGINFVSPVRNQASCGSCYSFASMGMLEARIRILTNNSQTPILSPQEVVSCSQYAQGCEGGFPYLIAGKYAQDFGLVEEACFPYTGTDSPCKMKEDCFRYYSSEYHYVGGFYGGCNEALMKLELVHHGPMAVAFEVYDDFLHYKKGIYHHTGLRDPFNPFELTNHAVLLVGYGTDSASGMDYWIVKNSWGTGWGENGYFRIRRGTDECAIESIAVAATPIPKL

Row | Target | log2 fold change [1] | log2 fold change (volasertib) | log2 fold change [2] | log2 fold change (epoxomicin) | log2 fold change [3] | log2 fold change [4] | log2 fold change [5] | log2 fold change (rosiglitazone) | log2 fold change [6] | log2 fold change [7] | log2 fold change (saracatinib) | log2 fold change (sotrastaurin) | log2 fold change (alvocidib) | log2 fold change (Tubastatin A) | log2 fold change [8] | log2 fold change (defactinib) | log2 fold change (rucaparib) | log2 fold change [9] | log2 fold change (encorafenib) | log2 fold change [10]
1 | F5 (UniProt P12259) | -0.06 | 0.105 | -0.018 | -0.125 | 0.163 | -0.048 | -0.09 | -0.054 | 0.141 | -0.009 | -0.003 | 0.139 | 0.134 | -0.076 | 0.133 | 0.081 | -0.079 | -0.068 | 0.037 | 0.039
2 | EEF1A1 (UniProt P68104) | -0.19 | 0.098 | 0.131 | 0.148 | 0.021 | – | 0.165 | -0.326 | -0.121 | – | 0.093 | -0.082 | -0.885 (active) | -0.096 | 0.007 | -0.079 | 0.146 | 0.102 | -0.009 | -0.059
3 | DOLPP1 (UniProt Q86YN1) | -0.062 | -0.008 | -0.052 | – | -0.129 | – | 0.133 | -0.034 | – | – | – | – | -0.059 | -0.066 | 0.012 | -0.134 | 0.087 | – | -0.057 | 0.156
4 | DNAJC1 (UniProt Q96KC8) | -0.097 | -0.185 | 0.024 | 0.037 | 0.008 | 0.014 | 0.002 | 0.014 | -0.01 | -0.144 | -0.02 | -0.028 | -0.012 | 0.018 | 0.046 | 0.004 | 0.03 | -0.011 | 0.003 | 0.005
5 | DOHH (UniProt Q9BU89) | -0.035 | -0.027 | 0.031 | -0.197 | 0.064 | -0.1 | 0.145 | 0.471 (active) | 0.025 | 0.164 | -0.035 | 0.196 | 0.147 | -0.121 | -0.076 | -0.152 | -0.002 | -0.064 | -0.074 | 0.037
6 | CTSC (UniProt P53634) | -0.419 (active) | -0.946 (active) | -0.034 | 0.023 | 0.015 | -0.032 | 0.146 | -0.047 | -0.015 | -0.433 (active) | 0.03 | 0.046 | 0.074 | -0.015 | 0.052 | 0.035 | 0.031 | -0.005 | -0.082 | 0.007
7 | ECPAS (UniProt Q5VYK3) | -0.188 | -0.602 (active) | 0.093 | 0.614 (active) | -0.097 | -0.029 | 0.079 | 0.041 | 0.026 | -0.143 | -0.055 | -0.124 | -0.033 | 0.038 | 0.012 | -0.06 | 0.09 | 0.027 | 0.122 | -0.045
8 | FAM118B (UniProt Q9BPY3) | -0.087 | -0.445 (active) | 0.035 | 0.036 | -0.008 | -0.067 | 0.11 | 0.026 | – | -0.373 (active) | – | -0.02 | -0.142 | 0.019 | 0.088 | -0.113 | 0.041 | – | 0.029 | -0.037
9 | EEF1D isoform 2 (UniProt P29692) | -0.089 | -0.336 (active) | -0.001 | 0.008 | -0.031 | 0.05 | -0.022 | 0.019 | 0.015 | -0.039 | -0.04 | -0.03 | 0 | 0.001 | 0.107 | -0.011 | 0.053 | 0.017 | 0.078 | -0.013
10 | EHBP1L1 (UniProt Q8N3D4) | -0.035 | -0.307 (active) | 0.091 | 0.072 | 0.012 | -0.055 | 0.029 | 0.094 | 0.077 | 0.101 | -0.065 | -0.082 | -0.049 | 0.098 | -0.002 | -0.089 | 0.1 | -0.008 | 0.127 | -0.017
11 | ENTPD7 (UniProt Q9NQZ7) | -0.204 | -0.233 | 0.08 | 0.032 | 0.032 | – | – | 0.061 | -0.021 | – | 0.155 | 0.17 | – | 0.064 | -0.162 | – | -0.078 | 0.136 | -0.26 | –
12 | ELF1 (UniProt P32519) | 0.116 | -0.516 | 0.185 | 0.117 | -0.161 | – | – | – | 0.027 | – | 0.02 | -0.027 | -0.101 | 0.075 | 0.013 | – | -0.301 | -0.03 | 0.018 | –
13 | EIF4G3 isoform 3 (UniProt O43432) | -0.074 | -0.165 | 0.007 | – | 0.012 | – | 0.039 | 0.019 | 0.021 | – | -0.076 | -0.038 | -0.018 | -0.016 | -0.019 | 0.04 | 0.519 | -0.056 | 0.031 | -0.025
14 | EMD (UniProt P50402) | -0.127 | -0.273 (active) | 0 | -0.065 | -0.004 | 0 | -0.018 | -0.054 | 0.003 | -0.078 | 0.011 | 0.063 | -0.043 | -0.028 | -0.046 | -0.027 | 0.008 | -0.064 | -0.056 | 0.032
15 | CYB561A3 isoform 2 (UniProt Q8NBI2) | -0.058 | 0.103 | -0.089 | – | -0.007 | -0.241 | – | 0.052 | -0.021 | 0.032 | 0.019 | 0.001 | -0.043 | 0.047 | 0.025 | – | 0.395 (active) | -0.068 | -0.014 | –
16 | CTNNBL1 (UniProt Q8WYA6) | -0.362 | -1.24 (active) | – | – | – | – | 0.012 | 0.072 | – | – | – | – | – | – | – | -0.513 | 0.137 | – | 0.121 | -0.19
17 | EVC2 (UniProt Q86UK5) | -0.133 | -0.003 | 0.078 | 0.097 | -0.038 | -0.037 | -0.087 | 0.128 | 0.034 | -0.293 | -0.151 | 0.067 | 0.031 | -0.033 | -0.035 | -0.065 | 0.065 | 0.035 | 0.002 | 0.073
18 | DAG1 (UniProt Q14118) | 0.149 | 0.048 | -0.008 | 0.023 | -0.039 | -0.044 | 0.012 | -0.007 | -0.075 | 0.243 (active) | -0.033 | 0.1 | -0.026 | -0.021 | -0.093 | -0.032 | -0.014 | 0.052 | 0.002 | 0.007
